Assay results from PubChem BioAssay AID1159580 (chemical genetic matrix, 2015).
In all, about 5,500 compounds went through this assay and about 2,000 (36%) were called active. About 18% were inconclusive and are not listed. No stated cut-off is given here; in the data, active means normalized growth mostly below about 0.91 (no sharp cut-off); inconclusive means no clear call, values can overlap the other calls; inactive means mostly above about 0.92. The list shows a part of the results.

Experiment: chemical genetic growth profiling, strain panel (AID 1159580);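 further: tested at 20 µM; growth read once vehicle control cultures reached saturation at 30 °C; 1 = growth at the plate median or of vehicle wells; lower values mean less growth of the strain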
Settings: growth OD
[1] = S. cerevisiae deletion strains, locus YDL101C, strain DUN1, active compounds read low
[2] = S. cerevisiae deletion strains, locus YHR030C, strain SLT2, active compounds read low

Measured: normalized growth

CC(C)(C)C(=O)c1sc2sc(C(=O)C(C)(C)C)c(N)c2c1N
inactive: S. cerevisiae deletion strains, locus YAR019C, strain CDC15, active compounds read low 0.993 | S. cerevisiae deletion strains, locus YBL105C, strain PKC1, active compounds read low 0.992 | S. cerevisiae deletion strains, locus YBR135W, strain CKS1, active compounds read low 0.984 | S. cerevisiae deletion strains, locus YBR136W, strain MEC1, active compounds read low 0.984 | S. cerevisiae deletion strains, locus YBR160W, strain CDC28, active compounds read low 0.994 | S. cerevisiae deletion strains, locus YDL017W, strain CDC7, active compounds read low 0.993 | S. cerevisiae deletion strains, locus YDL028C, strain MPS1, active compounds read low 0.992 | [1] 0.981 | S. cerevisiae deletion strains, locus YDL108W, strain KIN28, active compounds read low 0.989 | S. cerevisiae deletion strains, locus YDL132W, strain cdc53, active compounds read low 0.975 | S. cerevisiae deletion strains, locus YDL214C, strain PRR2, active compounds read low 0.835 | S. cerevisiae deletion strains, locus YDR052C, strain DBF4, active compounds read low 0.999 | S. cerevisiae deletion strains, locus YDR054C, strain cdc34, active compounds read low 0.983 | S. cerevisiae deletion strains, locus YDR226W, strain ADK1, active compounds read low 0.976 | S. cerevisiae deletion strains, locus YDR477W, strain SNF1, active compounds read low 0.875 | S. cerevisiae deletion strains, locus YER123W, strain YCK3, active compounds read low 0.752 | S. cerevisiae deletion strains, locus YER133W, strain GLC7, active compounds read low 0.862 | S. cerevisiae deletion strains, locus YFL009W, strain cdc4, active compounds read low 0.988 | S. cerevisiae deletion strains, locus YFL029C, strain CAK1, active compounds read low 0.991 | S. cerevisiae deletion strains, locus YFR003C, strain YPI1, active compounds read low 0.997 | S. cerevisiae deletion strains, locus YFR028C, strain CDC14, active compounds read low 0.982 | S. cerevisiae deletion strains, locus YGR040W, strain KSS1, active compounds read low 0.879 | S. cerevisiae deletion strains, locus YGR052W, strain FMP48, active compounds read low 0.689 | S. cerevisiae deletion strains, locus YGR092W, strain DBF2, active compounds read low 0.894 | S. cerevisiae deletion strains, locus YHR082C, strain KSP1, active compounds read low 0.62 | S. cerevisiae deletion strains, locus YHR205W, strain SCH9, active compounds read low 0.872 | S. cerevisiae deletion strains, locus YIL147C, strain SLN1, active compounds read low 0.995 | S. cerevisiae deletion strains, locus YJL095W, strain BCK1, active compounds read low 0.52 | S. cerevisiae deletion strains, locus YJL128C, strain PBS2, active compounds read low 0.931 | S. cerevisiae deletion strains, locus YJL157C, strain FAR1, active compounds read low 0.785 | S. cerevisiae deletion strains, locus YJR016C, strain ILV3, active compounds read low 0.99 | S. cerevisiae deletion strains, locus YJR066W, strain TOR1 (second series), active compounds read low 0.823 | S. cerevisiae deletion strains, locus YJR066W, strain TOR1, active compounds read low 0.589 | S. cerevisiae deletion strains, locus YKL048C, strain ELM1, active compounds read low 0.983 | S. cerevisiae deletion strains, locus YKL067W, strain YNK1, active compounds read low 0.902 | S. cerevisiae deletion strains, locus YKL101W, strain HSL1, active compounds read low 0.962 | S. cerevisiae deletion strains, locus YKL193C, strain SDS22, active compounds read low 0.987 | S. cerevisiae deletion strains, locus YKL203C, strain TOR2, active compounds read low 0.936 | S. cerevisiae deletion strains, locus YLR133W, strain CKI1, active compounds read low 0.888 | S. cerevisiae deletion strains, locus YLR403W, strain SFP1, active compounds read low 0.851 | S. cerevisiae deletion strains, locus YML070W, strain DAK1, active compounds read low 0.704 | S. cerevisiae deletion strains, locus YMR001C, strain CDC5, active compounds read low 0.993 | S. cerevisiae deletion strains, locus YMR205C, strain PFK2 (second series), active compounds read low 0.965 | S. cerevisiae deletion strains, locus YMR277W, strain FCP1, active compounds read low 0.989 | S. cerevisiae deletion strains, locus YNL006W, strain LST8, active compounds read low 0.999 | S. cerevisiae deletion strains, locus YNL020C, strain ARK1, active compounds read low 0.892 | S. cerevisiae deletion strains, locus YNL161W, strain CBK1, active compounds read low 0.994 | S. cerevisiae deletion strains, locus YNL183C, strain NPR1, active compounds read low 0.855 | S. cerevisiae deletion strains, locus YNL207W, strain RIO2, active compounds read low 0.989 | S. cerevisiae deletion strains, locus YNL222W, strain SSU72, active compounds read low 0.993 | S. cerevisiae deletion strains, locus YNL307C, strain MCK1 (second series), active compounds read low 0.97 | S. cerevisiae deletion strains, locus YOL078W, strain AVO1, active compounds read low 0.987 | S. cerevisiae deletion strains, locus YOR061W, strain CKA2, active compounds read low 0.915 | S. cerevisiae deletion strains, locus YOR119C, strain RIO1, active compounds read low 1.01 | S. cerevisiae deletion strains, locus YOR231W, strain MKK1, active compounds read low 0.682 | S. cerevisiae deletion strains, locus YOR329C, strain SCD5, active compounds read low 0.991 | S. cerevisiae deletion strains, locus YPL031C, strain PHO85, active compounds read low 0.804 | S. cerevisiae deletion strains, locus YPL153C, strain RAD53, active compounds read low 0.692 | S. cerevisiae deletion strains, locus YPL209C, strain IPL1, active compounds read low 0.993 | S. cerevisiae deletion strains, locus YPR025C, strain CCL1, active compounds read low 0.991 | S. cerevisiae deletion strains, locus YPR106W, strain ISR1, active compounds read low 0.995 | S. cerevisiae deletion strains, locus YPR111W, strain DBF20, active compounds read low 0.99 | S. cerevisiae deletion strains, strain NNK1, active compounds read low 0.996 | S. cerevisiae deletion strains, strain TSCII, active compounds read low 0.994
active: S. cerevisiae deletion strains, locus YFR019W, strain FAB1, active compounds read low 0.47 | [2] 0.152 | S. cerevisiae deletion strains, locus YHR079C, strain IRE1, active compounds read low 0.274 | S. cerevisiae deletion strains, locus YLR113W, strain HOG1, active compounds read low 0.663 | S. cerevisiae deletion strains, locus YOL136C, strain PFK27, active compounds read low 0.6 | S. cerevisiae deletion strains, locus YPL204W, strain HRR25, active compounds read low 0.646 | S. cerevisiae deletion strains, locus YPL256C, strain CLN2, active compounds read low 0.326

CC(C)(C)c1ccc(-c2cc(N)c(C(N)=O)s2)cc1
inactive: S. cerevisiae deletion strains, locus YAL013W, strain DEP1, active compounds read low 0.978 | S. cerevisiae deletion strains, locus YBR229C, strain ROT2, active compounds read low 0.997 | S. cerevisiae deletion strains, locus YCL061C, strain MRC1, active compounds read low 1.01 | [1] 1.01 | S. cerevisiae deletion strains, locus YDR150W, strain NUM1, active compounds read low 0.974 | S. cerevisiae deletion strains, locus YEL061C, strain CIN8, active compounds read low 0.967 | S. cerevisiae deletion strains, locus YGR078C, strain PAC10, active compounds read low 1.01 | [2] 0.761 | S. cerevisiae deletion strains, locus YHR087W, strain rtc3, active compounds read low 1.02 | S. cerevisiae deletion strains, locus YJR043C, strain POL32, active compounds read low 0.979 | S. cerevisiae deletion strains, locus YJR075W, strain HOC1, active compounds read low 1 | S. cerevisiae deletion strains, locus YKL190W, strain CNB1, active compounds read low 1 | S. cerevisiae deletion strains, locus YLR039C, strain RIC1, active compounds read low 0.93 | S. cerevisiae deletion strains, locus YLR058C, strain SHM2 (second series), active compounds read low 1.01 | S. cerevisiae deletion strains, locus YLR085C, strain ARP6, active compounds read low 0.987 | S. cerevisiae deletion strains, locus YLR262C, strain YPT6, active compounds read low 0.827 | S. cerevisiae deletion strains, locus YML094W, strain GIM5, active compounds read low 1.01 | S. cerevisiae deletion strains, locus YMR219W, strain ESC1, active compounds read low 0.996 | S. cerevisiae deletion strains, locus YMR263W, strain SAP30, active compounds read low 0.967 | S. cerevisiae deletion strains, locus YMR307W, strain GAS1, active compounds read low 0.881 | S. cerevisiae deletion strains, locus YNL153C, strain GIM3, active compounds read low 1 | S. cerevisiae deletion strains, locus YNL298W, strain CLA4 (second series), active compounds read low 0.966 | S. cerevisiae deletion strains, locus YNL322C, strain KRE1, active compounds read low 0.985 | S. cerevisiae deletion strains, locus YNR030W, strain Alg12, active compounds read low 0.942 | S. cerevisiae deletion strains, locus YOL006C, strain TOP1, active compounds read low 0.946 | S. cerevisiae deletion strains, locus YPL055C, strain LGE1, active compounds read low 0.916 | S. cerevisiae deletion strains, locus YPL241C, strain CIN2, active compounds read low 0.983 | S. cerevisiae deletion strains, locus YPR135W, strain CTF4, active compounds read low 0.783 | S. cerevisiae strains, strain wild type, active compounds read low 0.989
